Measurements from PubChem BioAssay AID778 (Sanford-Burnham Center for Chemical Genomics, 2007).
In all, about 96,000 compounds went through this assay and about 20,000 (21%) were called active.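 How the source made its calls: active means CYP2C19 inhibition above a set limit at 5 µM in the primary screen (cut at about 50% in these data); inactive means the rest.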 Only a sample is shown.

Target: Cytochrome P450 2C19 (Homo sapiens) (UniProt P33261)
Test: blockers of cytochrome P450 2C19 activity – biochemical, luminescence, ADME assay, primary screen (AID 778);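 further: plate controls were negative control wells for no effect and 2.5 mM tranylcypromine positive control for full effect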
Details: CYP2C19 Supersomes, luciferin-H EGE luminescence, 30 min; at 5 µM; active compounds read high

Cytochrome P450 2C19 (Homo sapiens), sequence (P33261 whole entry, looked up): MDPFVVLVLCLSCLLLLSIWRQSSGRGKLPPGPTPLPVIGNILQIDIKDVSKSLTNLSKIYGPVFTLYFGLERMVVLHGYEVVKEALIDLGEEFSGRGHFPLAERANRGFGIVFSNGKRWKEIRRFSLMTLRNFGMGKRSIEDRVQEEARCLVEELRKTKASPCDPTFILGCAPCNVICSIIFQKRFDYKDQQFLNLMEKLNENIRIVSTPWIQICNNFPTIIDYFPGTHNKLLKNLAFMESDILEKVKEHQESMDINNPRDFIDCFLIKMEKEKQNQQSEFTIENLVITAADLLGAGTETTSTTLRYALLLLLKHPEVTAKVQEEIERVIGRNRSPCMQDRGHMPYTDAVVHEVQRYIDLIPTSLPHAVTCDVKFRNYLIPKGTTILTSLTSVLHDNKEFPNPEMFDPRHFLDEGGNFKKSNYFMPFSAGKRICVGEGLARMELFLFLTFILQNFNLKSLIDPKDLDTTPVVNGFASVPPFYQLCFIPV

Row | Structure (SMILES) | inhibition
1 | O=c1[nH]nc(CSCc2ccccc2Cl)[nH]1 | 1.4% (inactive)
2 | Nc1nc2n(n1)C(c1ccco1)CC(c1ccc(Cl)c(Cl)c1)N2 (stereo not drawn) | 31% (inactive)
3 | CCOc1cc2[nH]c(=S)n(CCN3CCCCC3C)c(=O)c2cc1OCC (stereo not drawn) | 2.3% (inactive)
4 | COC(=O)NC1(C(F)(F)F)NC(=O)N(C2CCCCC2)C1=O (stereo not drawn) | 7.3% (inactive)
5 | CC1Cc2ccccc2N1C(=O)Cn1cnc2ccccc2c1=O (stereo not drawn) | 9.8% (inactive)
6 | Cc1ccc(N(CC(O)CN2CCCC2)S(=O)(=O)c2ccccc2)cc1 (stereo not drawn) | 16.8% (inactive)
7 | COc1cccc(C2/C(=C(/O)c3ccc(F)cc3)C(=O)C(=O)N2CCN(C)C)c1 (stereo not drawn) | 5.9% (inactive)
8 | CC(C(=O)N1CCOCC1)N1c2cccc3cccc(c23)S1(=O)=O (stereo not drawn) | 80.5% (active)
9 | C=CCn1c2ccccc2c2nnc(SC(CC)C(=O)Nc3nc(C)c(C(=O)OCC)s3)nc21 (stereo not drawn) | 48.6% (inactive)
10 | Cc1cc(C)nc(NC(=O)Nc2ccccc2C(F)(F)F)n1 | 21% (inactive)
11 | O=S(=O)(Nc1ccc(Oc2ncccn2)c(Cl)c1)c1ccc(F)cc1 | 100% (active)
12 | CCNC(=O)c1sccc1-n1cccc1 | 16.3% (inactive)
13 | Cc1c(C(=O)CN2CCOCC2)[nH]c2ccccc12 | 56% (active)
14 | Cc1cc(OCCOc2cccc3cccnc23)c(C)cc1Cl | 73.2% (active)
15 | COc1ccc(S(=O)(=O)Nc2c(C)n(C)n(-c3ccccc3)c2=O)cc1 | -4.1% (inactive)
16 | CC(C)C(=O)Nc1cccc(NC(=S)NC(=O)C(c2ccccc2)c2ccccc2)c1 | 18.9% (inactive)
17 | CSCC[C@H](NC(=O)NCCc1ccc(F)cc1)C(=O)O | 72.3% (active)
18 | C=C1c2cc(CC)ccc2NC(=O)N1c1ccc(C)cc1 | 32.6% (inactive)
19 | O=C(O)CCC(=O)N(Cc1cccs1)Cc1cccs1 | -5.7% (inactive)
20 | COc1ccccc1C(=O)Nc1ccc(NC(=O)c2ccco2)c(C)c1 | 45.5% (inactive)
21 | CCN(Cc1ccncc1)C(=O)c1cccc(S(=O)(=O)N2CCOCC2)c1 | 97% (active)
22 | O=C(CNC(=O)c1cc2c(s1)CCC2)Nc1ccccc1Br | 7% (inactive)
23 | O=C(CN1C(=O)NC2(CCCCC2)C1=O)NCCC1=CCCCC1 | 8.2% (inactive)
24 | O=C(Nn1cc(C(=O)N2CCN(c3ccccc3F)CC2)c2ccccc2c1=O)c1cnccn1 | 9.8% (inactive)
25 | COc1ccc(NC(=O)/C(Cl)=C(/Cl)S(=O)Cc2ccc(C)cc2)cn1 (stereo not drawn) | 33.8% (inactive)

Row | Structure (SMILES) | inhibition
26 | Cn1nnc2cc(C(=O)NCCC3=CCCCC3)ccc21 | 16.8% (inactive)
27 | CCOC(=O)NC(C(F)(F)F)(C(F)(F)F)P(=O)(c1ccccc1)c1ccccc1 | -3.8% (inactive)
28 | COC(=O)C1=C(C)N(C)C(C)=C(C(=O)OC)C1c1cccc(Br)c1 | 79.2% (active)
29 | Cc1ccc(Cc2nc(-c3cccc(C)c3)no2)cc1 | 2.2% (inactive)
30 | Cc1nc2c(c(=O)n1Cc1ccco1)c1nc3ccccc3nc1n2Cc1ccccc1 | 3% (inactive)
31 | O=C(/C=C/c1ccco1)Nc1ccc(Oc2ccccc2)cc1 | 8.4% (inactive)
32 | O=C(NCCCCO)C(F)(F)C(F)(F)C(F)(F)C(=O)NCCCCO | 9.4% (inactive)
33 | COc1cccc(NC(=O)C2CCCN2C(=O)OCc2ccccc2)c1 (stereo not drawn) | 33.1% (inactive)
34 | Cc1cccc(NC(=S)Nc2ccc(Br)cc2)c1 | 66.8% (active)
35 | Clc1ccc(CSc2nnc([C@@H]3CCCN3)o2)cc1 | 97.9% (active)
36 | CSCCC(NC(=O)c1ccco1)C(=O)OCC(=O)Nc1ncc(Cl)c(C)c1Cl (stereo not drawn) | 12.9% (inactive)
37 | COc1ccc(CNC(=O)c2cc3c(=O)n4ccccc4nc3n(CC3CCCO3)c2=N)cc1 (stereo not drawn) | 6.2% (inactive)
38 | COc1cccc(N2CCN(C(=O)C3CCCN(S(=O)(=O)c4cnc[nH]4)C3)CC2)c1 (stereo not drawn) | 25.3% (inactive)
39 | Cc1cc2nc(-c3ccc(NC(=O)c4cccnc4)cc3)oc2cc1C | -3.8% (inactive)
40 | COc1ccccc1-n1nnnc1S(=O)(=O)Cc1ccc(Cl)cc1 | 58.4% (active)
41 | Cn1c(-c2ccco2)nc2cc3ccccc3cc21 | 53.3% (active)
42 | CCOC(=O)C1=C(CSc2nnnn2C)N(C)C(=O)NC1c1ccccc1 (stereo not drawn) | 79.5% (active)
43 | O=C(COc1ccccc1Cl)Nn1cnnc1 | 41.3% (inactive)
44 | Cc1cccc(-n2cnc(C(=O)Nc3cccnc3)c2)n1 | 57% (active)
45 | CC(=O)OCc1cc2cc(C)ccc2[nH]c1=O | 16.8% (inactive)
46 | O=C(Nc1ccccc1)O/N=C1\CCCCC1c1ccc([N+](=O)[O-])cc1[N+](=O)[O-] (stereo not drawn) | 36.8% (inactive)
47 | CN1CCN(Cc2nc3c(c(=O)n(C)c(=O)n3C)n2Cc2cccc3ccccc23)CC1 | -17.1% (inactive)
48 | CC(C)C[C@H](NC(=O)NCCc1ccc(Cl)cc1)C(=O)O | 2.7% (inactive)
49 | Cn1c(=O)c2[nH]c(NCC3CCCO3)nc2n(-c2ccccc2)c1=O (stereo not drawn) | -1% (inactive)
50 | CCCSc1nsc(N)n1 | 15.5% (inactive)

Row | Structure (SMILES) | inhibition
51 | Cc1nnc(SCC(=O)N(C(C)C)C(C)C)nc1C | 22.9% (inactive)
52 | Brc1ccc(/C=N/N2CCN(C3c4ccccc4-c4ccccc43)CC2)s1 | 11.5% (inactive)
53 | Cn1c(CCN2CCCCCC2)nc2cc(NC(=O)Nc3ccccc3)ccc21 | -3.4% (inactive)
54 | COc1cccc(/C=N/NC(=O)c2cccc([N+](=O)[O-])c2)c1OS(=O)(=O)c1ccc(C)cc1 | 1.4% (inactive)
55 | CCOC(=O)CC1=CC(=O)Nc2ccccc2N1 | 12.4% (inactive)
56 | O=C(CCn1c(=O)[nH]c2ccccc2c1=O)NCCCN1CCN(c2cccc(Cl)c2)CC1 | 13.5% (inactive)
57 | CCOc1cc2c(cc1OCC)C(C(=O)O)C(c1ccc(OC)c(O)c1)N(C)C2=O (stereo not drawn) | -11.4% (inactive)
58 | Cc1cc(C(=O)OCC(=O)c2c(N)n(C)c(=O)n(C)c2=O)c(C)o1 | 7.9% (inactive)
59 | Cc1ccccc1CN1CCN(C(=O)c2cccc(F)c2)CC1 | 98.4% (active)
60 | O=C(/C=C/c1ccc(Cl)cc1Cl)c1cccnc1 | 62.6% (active)
61 | CCC(C)NC(=O)CSC1=Nc2ccccc2C2=NC(CCC(=O)NCc3ccco3)C(=O)N12 (stereo not drawn) | 6.1% (inactive)
62 | CCCc1ccc(OCc2ccc(C(=O)N/N=C/c3cccc([N+](=O)[O-])c3)o2)c(OC)c1 | -4.7% (inactive)
63 | CC(C)CC[n+]1ccn(C2=C([O-])c3ccccc3C(=O)/C2=N\S(=O)(=O)c2ccccc2)c1 | 7.8% (inactive)
64 | COc1ccc(N2CCN(C(=O)CSc3nnc4ncccn34)CC2)cc1 | 29.2% (inactive)
65 | CCOc1nc(NCCN2CCOCC2)nc(Nc2ccc(C)cc2)n1 | 11.1% (inactive)
66 | COc1ccc(CNC2CCCCC2)cc1 | 69.4% (active)
67 | COc1ccc(-c2nc(CS(=O)CC(=O)N3CCc4ccccc4C3)c(C)o2)cc1 (stereo not drawn) | 17.7% (inactive)
68 | CCOc1ccccc1Nc1nnc(SCc2ccc(C(=O)OC)o2)s1 | 43% (inactive)
69 | COC(=O)c1ccc(CN(c2ccccc2OC)S(=O)(=O)c2cccs2)o1 | 98.5% (active)
70 | O=C(Nc1ccccc1N1CCCCC1)c1cccc(F)c1 | 19% (inactive)
71 | COc1ccc2[nH]c(C)c(CCN(Cc3cccs3)C(=S)Nc3ccccc3OC)c2c1 | 25.1% (inactive)
72 | CCOC(=O)C(C)Oc1cccc2c(=O)n(CC(=O)N3CCc4ccccc43)ccc12 (stereo not drawn) | 8.2% (inactive)
73 | COc1ccc(-c2cc(C(=O)NCc3ccco3)no2)cc1OC | -19.3% (inactive)
74 | CCCN(CCC)CCNC(=O)c1cc2c(C)nc3ccccc3c2o1 | -9.3% (inactive)
75 | CCCCc1nc2c(=O)[nH]c3ccccc3c2o1 | -9.6% (inactive)

Row | Structure (SMILES) | inhibition
76 | CC(NC(=O)Nc1ccccc1)c1ccccc1 (stereo not drawn) | 24.8% (inactive)
77 | CC1CN(C(=O)c2ccc3c(c2)OCO3)OC(c2ccccc2)O1 (stereo not drawn) | 74.6% (active)
78 | COCCN1Cc2cccc(C(=O)Nc3ccccc3OC)c2C1=O | 34.9% (inactive)
79 | CCOc1cccc(C(=O)Nc2nnc(-c3cccs3)s2)c1 | 2.2% (inactive)
80 | CCC(C)(C)n1nnnc1CN1CCN(c2nc3ccc(C)cc3cc2C#N)CC1 | 0.3% (inactive)
81 | COc1cc(CC(=O)NCc2cccs2)cc(OC)c1OC | 34.5% (inactive)
82 | O=C(CC1Nc2ccccc2NC1=O)Nc1ccccc1 (stereo not drawn) | 2.9% (inactive)
83 | CCCCN1C(=O)/C(=C2/C=CC=CN2C)SC1=S | 30.2% (inactive)
84 | Cc1ccc(-c2nc(CS(=O)CC(=O)NC3CCCC3)c(C)o2)cc1 (stereo not drawn) | 32.1% (inactive)
85 | FC(F)(F)c1nnc2ccc(N3CCN(c4ccccc4)CC3)nn12 | 27.9% (inactive)
86 | CC(Sc1nnc(Cc2ccc([N+](=O)[O-])cc2)o1)C(N)=O (stereo not drawn) | 16.6% (inactive)
87 | COc1ccc(-n2c(C)nc3c(cnn3-c3ccccc3)c2=O)cc1 | 14.9% (inactive)
88 | COc1ccc(CNC(=O)C2CCN(S(=O)(=O)N3CCOCC3)CC2)cc1 | -11.9% (inactive)
89 | Cc1ccc(Nc2nc(CSc3nnnn3-c3ccccc3)cc(=O)[nH]2)cc1 | 16.7% (inactive)
90 | O=C(O)CCC(=O)NCc1ccc(C(=O)O)cc1 | 3.2% (inactive)
91 | CCOC(=O)N1CCN(C(=O)CSc2ccc(Cl)cc2)CC1 | 71.6% (active)
92 | CCNc1nc(NCC)nc(N(C)n2cnnc2)n1 | -6% (inactive)
93 | S=c1[nH]nc(CSCc2ccc(Cl)cc2Cl)n1-c1ccccc1 | 64.8% (active)
94 | COc1ccccc1NC(=O)CN1CCN(S(=O)(=O)c2ccc(Br)cc2)CC1 | 34% (inactive)
95 | Nc1ccc(-c2nnc(-c3ccc(-c4ccccc4)cc3)o2)cc1 | 25.3% (inactive)
96 | CC1=Nn2c(nnc2-c2ccccc2)SC1 | -2% (inactive)
97 | CC(=O)NCCc1ccc(S(=O)(=O)N(C)C2CCS(=O)(=O)C2)cc1 (stereo not drawn) | -2.2% (inactive)
98 | O/N=C1\CC2(Cc3nonc31)OCCO2 | -5.4% (inactive)
